Test results from PubChem BioAssay (EPA / NIEHS).
Active and inactive are the calls of the source. The calls were made as follows: active = hit-call score of the fitted dose curve at least 0.9, where 1 is the maximum; inactive = score below 0.9.

Legend:
[1] = APR_HepG2_CellLoss_72hr: Apredica 72-hour HepG2 Assay for Cell Loss (AID 2282915); conditions: high-content imaging
Procedure, shortened: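 HepG2 cells exposed 72 h to compound at 0.39–200 uM (10 concentrations, duplicate) in 0.5% DMSO. Fixed with 3.7% formaldehyde and Hoechst 33342-stained. Imaged at 20x; nuclear count gives cell number, fitted bidirectionally versus DMSO.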

[2] = APR_HepG2_P-H2AX_72hr: Apredica 72-hour HepG2 Assay for H2AX Phosphorylation (AID 2282916); conditions: imaging, actives raise or lower the signal;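 also: phospho-histone H2A.x immunostain intensity per cell marking DNA damage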
Procedure, shortened: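 Readout: phospho-H2A.x immunofluorescence (FITC secondary) plus Hoechst nuclear stain, high-content imaging at 20x, six fields/well. HepG2, 72 hr compound exposure, 0.39–200 uM, final DMSO 0.5% v/v. Gain or loss fitted relative to DMSO baseline.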

[3] = APR_HepG2_MitoMembPot_72hr: Apredica 72-hour HepG2 Assay for Mitochondrial Membrane Potential (AID 2282917); conditions: imaging, actives raise or lower the signal
Procedure, shortened: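 HepG2 cells dosed 72 hr with compound at 0.39–200 uM in duplicate, 0.5% v/v DMSO final. Mitochondria stained with 250 nM MitoTracker Red CMXRos for 30 min before formaldehyde fixation, imaged by high-content fluorescence; bidirectional fit versus DMSO.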

[4] = APR_HepG2_MitoticArrest_72hr: Apredica 72-hour HepG2 Assay for Mitotic Arrest (AID 2282918); conditions: high-content imaging, actives raise or lower the signal
Procedure, shortened: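 Read-out is phospho-histone H3 immunofluorescence with Hoechst nuclear segmentation, imaged at 20x. Human HepG2 liver cells received ten concentrations (0.39–200 uM, final DMSO 0.5% v/v) for 72 hr before fixation. Gain or loss of signal was fitted relative to DMSO.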

[5] = APR_HepG2_MicrotubuleCSK_72hr: Apredica 72-hour HepG2 Assay for Microtubule CSK Stabilty (AID 2282919); conditions: HepG2 microtubule cytoskeleton, high-content imaging, actives raise or lower the signal
Procedure, shortened: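 HepG2, 72 hr cmpd exposure, 0.39–200 uM (10 pts, duplicate), 0.5% DMSO. 3.7% formaldehyde fix, 0.5% Triton perm, anti-alpha-tubulin/Cy5 plus Hoechst. HCS fluorescence intensity; bidirectional fit vs DMSO baseline; taxol as positive control.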

[6] = APR_HepG2_P-H2AX_24hr: Apredica 24-hour HepG2 Assay for H2AX Phosphorylation (AID 2282920); conditions: high-content imaging, actives raise or lower the signal
Procedure, shortened: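 HepG2, 24 hr, cpd 0.39–200 uM (10 conc, duplicate), DMSO 0.5% v/v final. Fix 3.7% formaldehyde, Triton X-100 permeabilize, anti-phospho-H2A.x 1:200 + Hoechst 2 ug/mL. Imaged, bidirectional fit vs DMSO.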

[7] = APR_HepG2_StressKinase_72hr: Apredica 72-hour HepG2 Assay for Stress Kinase (AID 2282921); conditions: HepG2 stress kinase (phospho-c-Jun) imaging, actives raise or lower the signal
Procedure, shortened: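 Phospho-c-Jun immunofluorescence measured by high-content imaging at 20x, six fields per well; bidirectional curve fitting against DMSO as baseline. Dosing: 0.39–200 uM, 72 h, 0.5% DMSO final.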

[8] = APR_HepG2_StressKinase_24hr: Apredica 24-hour HepG2 Assay for Stress Kinase (AID 2282922); conditions: HepG2 stress kinase (phospho-c-Jun) imaging, actives raise or lower the signal
Procedure, shortened: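 Read-out: phospho-c-Jun immunofluorescence (Cy3 secondary) quantified by high-content imaging at 20x, nuclei defined by Hoechst 33342. Human HepG2 liver cells dosed 24 hr, 0.39–200 uM, DMSO 0.5% v/v; gain or loss of signal fitted relative to DMSO.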

[9] = APR_HepG2_p53Act_72hr: Apredica 72-hour HepG2 Assay for p53 Activation (AID 2282923); conditions: high-content imaging, actives raise or lower the signal;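 also: average cellular p53 protein immunofluorescence intensity in HepG2 cells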
Procedure, shortened: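 Readout: p53 immunofluorescence quantified by automated high-content imaging at 20x, six fields per well, nuclei located via Hoechst. Dosing ran 72 hr over ten concentrations from 0.39 to 200 uM; bidirectional curve fitting against DMSO baseline.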

[10] = APR_HepG2_MitoMass_72hr: Apredica 72-hour HepG2 Assay for Mitochondrial Mass (AID 2282924); conditions: high-content imaging, actives raise or lower the signal;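 also: MitoTracker Red CMXRos stain intensity per cell imaged as mitochondrial mass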
Procedure, shortened: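 Read-out: MitoTracker Red fluorescence intensity from automated imaging (20x, six fields per well) in human HepG2 liver cells. Dosing ran 72 hr, 0.39–200 uM, 0.5% DMSO; bidirectional curve fitting versus DMSO baseline.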

Measured: AC50

CNC(=O)Oc1ccccc1OC(C)C
inactive: all assays above

Cc1cc(C)nc(NC(=O)NS(=O)(=O)c2ccccc2C(=O)OC2COC2)n1
not listed: [1]
inactive: all other assays above

N#Cc1c(Cl)c(Cl)c(Cl)c(C#N)c1Cl
active: [6] 0.322 µM
not listed: [1]
inactive: all other assays above

CCC(C)(C)C(=O)OC1=C(c2ccc(Cl)cc2Cl)C(=O)OC12CCCCC2
not listed: [1]
inactive: all other assays above

CC[C@H](C)[C@H]1O[C@]2(C=C[C@@H]1C)C[C@@H]1C[C@@H](C/C=C(\C)[C@@H](O[C@H]3C[C@H](OC)[C@@H](O[C@H]4C[C@H](OC)[C@@H](O)[C@H](C)O4)[C@H](C)O3)[C@@H](C)/C=C/C=C3\CO[C@@H]4[C@H](O)C(C)=C[C@@H](C(=O)O1)[C@]34O)O2 (tested in a mixture with another compound)
not listed: [1]
inactive: all other assays above

O=[N+]([O-])c1c(Cl)c(Cl)c(Cl)c(Cl)c1Cl
not listed: [1]
inactive: all other assays above

CNC(=O)/C=C(\C)OP(=O)(OC)OC
not listed: [1] | [9]
inactive: all other assays above

OCCOc1ccccc1
not listed: [1]
inactive: all other assays above

CC1(c2ccc(Oc3ccccc3)cc2)OC(=O)N(Nc2ccccc2)C1=O (configuration not stated)
active: [6] 93.2 µM | [9] 121 µM
not listed: [1]
inactive: all other assays above

O=C(NC(=O)c1c(F)cccc1F)Nc1ccc(OC(F)(F)C(F)OC(F)(F)F)c(Cl)c1 (configuration not stated)
not listed: [1] | [9]
inactive: all other assays above

COC(=O)c1ccccc1S(=O)(=O)NC(=O)N(C)c1nc(C)nc(OC)n1
not listed: [1]
inactive: all other assays above

COP(=O)(OC)OC=C(Cl)Cl
active: [6] 76.2 µM
not listed: [1] | [9]
inactive: all other assays above

CC1(C)C(C=C(Cl)Cl)C1C(=O)OC(C#N)c1ccc(F)c(Oc2ccccc2)c1 (configuration not stated)
not listed: [1]
inactive: all other assays above

C[C@H]1[C@H](c2ccc(Cl)cc2)SC(=O)N1C(=O)NC1CCCCC1
active: [3] 100 µM | [5] 44.5 µM
not listed: [1]
inactive: all other assays above

CNC(=O)CSP(=S)(OC)OC
not listed: [1] | [9]
inactive: all other assays above

Cc1[nH]c(=O)n(C(C)(C)C)c(=O)c1Cl
not listed: [1] | [9]
inactive: all other assays above

C#CCN1C(=O)COc2cc(F)c(N3C(=O)C4=C(CCCC4)C3=O)cc21
not listed: [1] | [9]
inactive: all other assays above

CCCN(CCC)c1c([N+](=O)[O-])cc(C(F)(F)F)cc1[N+](=O)[O-]
not listed: [1] | [9]
inactive: all other assays above

O=C1c2ccccc2C(=O)N1SC(Cl)(Cl)Cl
active: [3] 10.4 µM
not listed: [1]
inactive: all other assays above

COC(=O)c1ccccc1CS(=O)(=O)NC(=O)Nc1nc(OC)cc(OC)n1
not listed: [1]
inactive: all other assays above

CCC(C)Nc1c([N+](=O)[O-])cc(C(C)(C)C)cc1[N+](=O)[O-] (configuration not stated)
active: [5] 57.8 µM
not listed: [1] | [9]
inactive: all other assays above

CC(C)N(C(=O)COc1nnc(C(F)(F)F)s1)c1ccc(F)cc1
active: [4] 169 µM | [7] 113 µM
not listed: [1]
inactive: all other assays above

O=C(O)COc1ccc(Cl)cc1Cl
not listed: [1]
inactive: all other assays above

CN1CSC(=S)N(C)C1
inactive: [3] | [4] | [7] | [9]
active: [2] 4.12 µM | [5] 66.4 µM | [6] 21.8 µM | [8] 26.3 µM | [10] 57.2 µM

N#CN
not listed: [1] | [9]
inactive: all other assays above

COc1nn(CSP(=S)(OC)OC)c(=O)s1
not listed: [1]
inactive: all other assays above

CCOC1Oc2ccc(OS(C)(=O)=O)cc2C1(C)C (configuration not stated)
not listed: [1] | [9]
inactive: all other assays above

CCC(C)(NC(=O)c1cc(Cl)c(C)c(Cl)c1)C(=O)CCl (configuration not stated)
not listed: [1]
inactive: all other assays above

CC(C)OC(=O)Nc1cccc(Cl)c1
not listed: [1]
inactive: all other assays above
